# From the supplement of paper PMC13380429
# Values without a mark were called inactive.
# Test system: Vero E6 infected with SARS-CoV-2
# Assay: inhibition of SARS-CoV-2 cytopathic effect; higher = more antiviral protection, active = above 15
# Conditions: 100 nM; 48 h
row,SMILES,inhibition of SARS-CoV-2 cytopathic effect
1,O=C(O)c1ccc(/C=C2\SC(=S)N(c3cccc(C(F)(F)F)c3)C2=O)cc1,-2.17%
2,Cc1ccccc1/N=N/c1ccc(/N=N/c2c(O)ccc3ccccc23)c(C)c1 [sudan-IV],-4.36%
3,C[C@H]1COc2c(C3(N)CC3)c(F)cc3c(=O)c(C(=O)O)cn1c23 [pazufloxacin],2.15%
4,O=C(c1cccc(Br)c1)N1CCC(N2CCCC2)CC1,-0.46%
5,CC[C@@H](C)Nc1cc(C(=O)N[C@H]2C[C@H]3CC[C@@H](C2)N3c2ccc(C(=O)C3CC3)cn2)c(C)cc1C(N)=O,-3.63%
6,COc1ccc(CCNCc2ccc(OCc3ccc(Cl)nc3)c(OC)c2)cc1OC,-0.05%
7,CC(=O)NNC(=O)N1Cc2ccccc2Oc2ccc(Cl)cc21,-0.93%
8,CN1CCC(=C2c3ccccc3C=Cc3ccccc32)CC1 [cyproheptadine],-1.02%
9,CCCn1c(=O)c2[nH]c(-c3cnn(Cc4cccc(C(F)(F)F)c4)c3)nc2n(CC)c1=O,2.16%
10,Cc1nc(Nc2ncc(C(=O)Nc3c(C)cccc3Cl)s2)cc(N2CCN(CCO)CC2)n1 [dasatinib],-4.77%
11,Cc1cc(N2CCOCC2)ccc1Nc1nc(NC2CCCCC2)c2nc[nH]c2n1,-7.66%
12,Clc1ccc(-c2nc3sccn3c2/C=N/OCc2ccc(Cl)c(Cl)c2)cc1,-1.16%
13,"CCCn1c(=O)c2nc(-c3ccccc3)[nH]c2n(CCC)c1=O [1,3-dipropyl-8-phenylxanthine]",-2.96%
14,CCOc1ccccc1C(=O)O [2-ethoxybenzoic-acid],4.26%
15,Cc1cc(C)c(S(=O)(=O)n2cc(C)cc2C)c(C)c1,2.14%
16,CCCCn1c(=O)c2[nH]c(C34CC5CC(CC3C5)C4)nc2n(CCCO)c1=O,0.93%
17,Cc1cccc(NC(=O)c2ccc(C(F)(F)F)cc2C(=O)O)n1,1.41%
18,COc1ccc(C(=O)N2CCCc3cc(C4=NNC(=O)SC4C)ccc32)cc1OC (stereo not given),0.07%
19,O=C(/C=C/c1ccc2ccc(C(F)(F)F)cc2n1)c1ccncc1,-3.01%
20,CC(C)=CCC/C(C)=C/CC/C(C)=C/CSc1ccccc1C(=O)O [salirasib],1.36%

row,SMILES,inhibition of SARS-CoV-2 cytopathic effect
1,N=C1NC(=O)/C(=C/c2ccc(O)cc2)S1 [mirin],-0.71%
2,Clc1ccc(C(Cn2ccnc2)OCc2ccsc2Cl)c(Cl)c1 (stereo not given) [tioconazole],5.03%
3,Cc1cnc(Nc2ccc(OCCN3CCCC3)cc2)nc1Nc1cccc(S(=O)(=O)NC(C)(C)C)c1 [fedratinib],-0.42%
4,O=C(O)CC/C=C\C[C@@H]1CO[C@H](c2ccccc2Cl)O[C@@H]1c1ccccc1O (racemic),-2.37%
5,COc1cc(OC)c(/C=C2/C(=O)Nc3ccccc32)c(OC)c1,2.55%
6,Nc1ncnc2c1nc(Br)n2[C@@H]1O[C@@H]2COP(=O)(O)O[C@H]2[C@H]1O [8-bromo-cAMP],1.53%
7,CN[C@@H](C)CCC=C(C)C [isometheptene-mucate],0.64%
8,CC1(C)S[C@@H]2[C@H](NC(=O)C(C(=O)O)c3ccccc3)C(=O)N2[C@H]1C(=O)O (stereo not given in full) [carbenicillin],0.55%
9,NCC1(CC(=O)O)CCCCC1 [gabapentin],-2.14%
10,S=P(N1CC1)(N1CC1)N1CC1 [thiotepa],0.45%
11,COc1cc([C@@H]2c3cc4c(cc3[C@@H](O[C@@H]3O[C@@H]5CO[C@@H](C)O[C@H]5[C@H](O)[C@H]3O)[C@H]3COC(=O)[C@H]23)OCO4)cc(OC)c1O [etoposide],-0.58%
12,CCN(CC)Cc1nccn1-c1ccc([N+](=O)[O-])cc1C(=O)c1ccccc1Cl [nizofenone],-0.2%
13,O=c1[nH]c(=O)n([C@H]2C[C@H](O)[C@@H](CO)O2)cc1Br [broxuridine],1.08%
14,NCCc1cc[nH]n1 [betazole],2.63%
15,COc1ncc2cc(C(=O)Nc3cc(C(=O)NCc4cccc(Cl)c4)ccc3Cl)c(=O)[nH]c2n1,0.99%
16,c1ccc2c(c1)CN1CCCC1=N2 [desoxypeganine],-1.21%
17,NC(=O)Nc1sc(-c2ccc(F)cc2)cc1C(N)=O,-0.35%
18,CC1(C)C[C@@H]1C(=O)N/C(=C\CCCCSC[C@H](N)C(=O)O)C(=O)O [Cilastatin Sodium],-0.05%
19,O=C(Nc1cccc(Cl)c1)Nc1ncc(CCNc2ncnc3ccsc23)s1,3.34%
20,CCc1nn(CCCN2CCN(c3cccc(Cl)c3)CC2)c(=O)n1CCOc1ccccc1 [nefazodone],-12.7%
